High-throughput results: PubChem BioAssay, several laboratories
In the library only some 4.2% were active in any assay of this set; here they are far more common.
tim23-1 inh = tim23-1 yeast growth inhibition; S. cerevisiae tim23-1 growth, BacTiter-Glo luminescence, 24 h; actives 1.3% (n = 330,000); AID 463212; inhibition, % at 20 µM;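 active means growth inhibition of the mutant yeast at or above 50%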;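 further: temperature-sensitive mutant grown at 25 °C; plate controls were DMSO-treated mutant yeast for no effect and medium wells lacking yeast for full effect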
NALP1 inh = blocks the NALP1 inflammasome reconstituted in yeast | inhibition, % at 10 µM | AID 2071 | S. cerevisiae NALP1/ASC/caspase-1 growth, X-gal OD620, 72 h | actives 0.61% (n = 280,000); in the data active means inhibition mostly above about 24%, no sharp cut-off; inactive means mostly below about 32%
tim10-1 inh = growth inhibitors of tim10-1 mutant yeast | AID 463190 | inhibition, % at 20 µM | actives 2.2% (n = 330,000) | S. cerevisiae tim10-1 ts strain growth, BacTiter-Glo, 24 h;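 active means inhibition of at least 40%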;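 further: mutant grown at 25 °C; 0% = DMSO wells with yeast and 100% = wells holding no yeast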
V-ATPase pHluor = yeast V-ATPase proton transport regulation by pHLuorin | S. cerevisiae, pHLuorin cytosolic pH fluorescence | response, % at 10 µM | actives 0.37% (n = 350,000); in the data active means response mostly above about 7.3%, no sharp cut-off; inactive means mostly below about 5.4%; further: actives read high
TIM10 inh = inhibits growth of TIM10 yeast strain. inhibition, % at 10 µM. AID 463195. actives 1.4% (n = 330,000). S. cerevisiae TIM10 strain growth, BacTiter-Glo luminescence, 24 h;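 active means inhibition of 40% or more at the single tested concentration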;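 further: wild-type TIM10 isogenic control strain grown at permissive 25 °C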
NALP3 yeast inh = inhibitors of NALP3 inflammasome in yeast; actives 0.39% (n = 330,000); Yeast reconstituted NLRP3/ASC/caspase-1, beta-gal luminescence, 24 h; inhibition, % at 10 µM; AID 2825;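 active means inhibition of 50% or more; inactive means inhibition below 50%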;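 further: plate controls were induced DMSO wells for no effect and uninduced yeast grown without galactose for full effect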
V-ATPase pH SP = yeast V-ATPase proton transport regulation. shares compounds with V-ATPase pHluor. S. cerevisiae pHLuorin cytosolic pH. response, % at 10 µM. actives 2% (n = 980); in the data active means response above about 24%;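 further: plate controls were vehicle wells for no effect and positive control wells for full effect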
* = called active by the depositor.

COCc1c(C(=O)OCc2nc3ccsc3c(=O)[nH]2)oc2ccccc12 was read as tim23-1 inh 12, tim10-1 inh -10, V-ATPase pHluor -8, TIM10 inh -7 and NALP3 yeast inh 2.
COc1ccc(C(=O)NC2CC2)cc1OC1CCN(Cc2ccc(F)cc2Cl)CC1 was read as tim23-1 inh 0, NALP1 inh 20, tim10-1 inh 13, V-ATPase pHluor -3, TIM10 inh -7 and NALP3 yeast inh 17.
For C[C@@H](NC(=O)/C(C#N)=C/c1ccc(O)c(O)c1)c1ccccc1 the results were tim23-1 inh 21, tim10-1 inh 9, V-ATPase pHluor -2, TIM10 inh 3 and NALP3 yeast inh 30.
Cc1ccc(N2CCN(S(=O)(=O)N3CCCCC3)CC2)cc1C was read as tim23-1 inh 9, NALP1 inh 11, tim10-1 inh 10, V-ATPase pHluor 11*, TIM10 inh 19, NALP3 yeast inh 17 and V-ATPase pH SP 2.
For Nc1nc(C(=O)N2CCOCC2)nn1S(=O)(=O)c1ccc(Cl)cc1 the results were tim23-1 inh 7, NALP1 inh 7, tim10-1 inh 10, V-ATPase pHluor -2, TIM10 inh -2 and NALP3 yeast inh 5.
Screening Cc1ccc(-c2nnc(NC(=O)c3ccco3)o2)c(C)c1 returned tim23-1 inh 21, tim10-1 inh 22, V-ATPase pHluor 0, TIM10 inh 5 and NALP3 yeast inh 0.
For Cc1cc(C)cc(NC2=NCC(=O)N2Cc2ccccc2)c1 the results were tim23-1 inh 20, NALP1 inh 5, tim10-1 inh 6, V-ATPase pHluor 6, TIM10 inh 5 and NALP3 yeast inh -49.
`Cc1ccc(S(=O)(=O)C=CS(=O)(=O)c2ccc(C)cc2)cc1` gave V-ATPase pHluor 20* and V-ATPase pH SP 115*.
O=C(CCSC1=NCCCN1)c1ccc(F)cc1 was read as V-ATPase pHluor 25 and V-ATPase pH SP 45*.
For C(=C\c1nnc(-c2cccs2)o1)/c1ccccc1 the results were tim23-1 inh 22, NALP1 inh 2, tim10-1 inh 8, V-ATPase pHluor 13*, TIM10 inh 10, NALP3 yeast inh 45 and V-ATPase pH SP 4.
For O=C1CC(N2CCC(c3nc4ccccc4[nH]3)CC2)C(=O)N1c1cccc(F)c1 (stereo not drawn) the results were tim23-1 inh 15, NALP1 inh 7, tim10-1 inh 9, V-ATPase pHluor 5.8*, TIM10 inh -2, NALP3 yeast inh 3 and V-ATPase pH SP 3.
N#CC1=C(N)N(c2ccccc2)C2=C(C(=O)CCC2)C1c1ccsc1 (stereo not drawn) was read as tim23-1 inh 19, NALP1 inh 9, tim10-1 inh 18, V-ATPase pHluor 10*, TIM10 inh 3, NALP3 yeast inh 8 and V-ATPase pH SP -3.
Screening Clc1cccc(Cl)c1/C=N/Nc1c(Cl)cncc1Cl returned tim23-1 inh -5, NALP1 inh 2, tim10-1 inh 28, V-ATPase pHluor -8, TIM10 inh 36 and NALP3 yeast inh 1.
`O=[N+]([O-])c1ccc2c(c1)-c1ccccc1C2=NO` gave V-ATPase pHluor 20* and V-ATPase pH SP 119*.
Screening FC(F)(F)c1cc(C(F)(F)F)n2nc(-c3sccc3-n3cccc3)cc2n1 returned tim23-1 inh 7, NALP1 inh 12, tim10-1 inh 2, V-ATPase pHluor 12*, TIM10 inh -15, NALP3 yeast inh -4 and V-ATPase pH SP -2.
`COc1ccc(CN2C(=O)C(CC(C)C)Nc3ncnc(N4CCOCC4)c32)cc1` (stereo not drawn) gave tim23-1 inh 15, tim10-1 inh 17, V-ATPase pHluor -7, TIM10 inh 15 and NALP3 yeast inh 4.
Screening CCOC(=O)[C@@H]1[C@H]2COc3ccccc3[C@@H]2N2C(=O)N(c3ccc(C(F)(F)F)cc3)C(=O)[C@]12C returned tim23-1 inh 0, tim10-1 inh 17, V-ATPase pHluor -4, TIM10 inh -1 and NALP3 yeast inh -7.
For CC(Oc1cccc2cccnc12)C(=O)N/N=C/c1ccc2c(c1)OCO2 (stereo not drawn) the results were tim23-1 inh 32, tim10-1 inh 19, V-ATPase pHluor 7.0*, TIM10 inh -4, NALP3 yeast inh -10 and V-ATPase pH SP 2.
For O=C(Oc1coc(CSc2nnc(NC(=O)c3cccs3)s2)cc1=O)c1ccccc1 the results were tim23-1 inh 6, NALP1 inh 30, tim10-1 inh 8, V-ATPase pHluor 9.3*, TIM10 inh 12, NALP3 yeast inh 10 and V-ATPase pH SP -3.
For O=C(NC(=S)Nc1ccc2c(c1)OCO2)c1ccccc1 the results were tim23-1 inh 12, NALP1 inh 1, tim10-1 inh -4, V-ATPase pHluor 3, TIM10 inh 18 and NALP3 yeast inh 30.
For O=C(CN1CCN(c2ccccc2)CC1)Nc1c(C(=O)C2CC2)oc2ccccc12 the results were tim23-1 inh 9, NALP1 inh -5, tim10-1 inh 5, V-ATPase pHluor 0, TIM10 inh 4 and NALP3 yeast inh 19.
Screening CCC1(CC)NC(=O)N(CC(=O)OC(C)C(=O)Nc2cc([N+](=O)[O-])ccc2OC)C1=O (stereo not drawn) returned tim23-1 inh 1, NALP1 inh 20, tim10-1 inh -2, V-ATPase pHluor 11*, TIM10 inh 10, NALP3 yeast inh 3 and V-ATPase pH SP 3.
COc1ccc(-c2sc3ccccc3c2-c2ccc(O)cc2)cc1 was read as tim23-1 inh 35, tim10-1 inh -11, V-ATPase pHluor 1, TIM10 inh 35 and NALP3 yeast inh 23.
For COCCNC(=O)Cn1nc(-c2ccc(C)cc2)c2ccccc2c1=O the results were tim23-1 inh 2, NALP1 inh 5, tim10-1 inh 12, V-ATPase pHluor 4, TIM10 inh 1 and NALP3 yeast inh 5.
For COc1ccc(C)cc1NC(=O)C(OC(=O)CNC(=O)c1cccc(F)c1)c1ccccc1 (stereo not drawn) the results were tim23-1 inh 7, NALP1 inh 22, tim10-1 inh 14, V-ATPase pHluor 10*, TIM10 inh -7, NALP3 yeast inh -1 and V-ATPase pH SP 0.
Screening Cc1ccc(S(=O)(=O)N(CC(=O)N2CCC(C(N)=O)CC2)c2cccc(C(F)(F)F)c2)cc1 returned tim23-1 inh -9, NALP1 inh 4, tim10-1 inh -4, V-ATPase pHluor 0, TIM10 inh 11 and NALP3 yeast inh 13.
`COc1ccc(-c2nc3ccccc3c(=O)n2NC(=O)Cc2ccccc2)cc1` gave tim23-1 inh 22, NALP1 inh 28, tim10-1 inh 5, V-ATPase pHluor 9.8*, TIM10 inh 4, NALP3 yeast inh 28 and V-ATPase pH SP 1.
